Screening results as filed in PubChem BioAssay.
A selection: hits, their analogues and other compounds. The true share with any hit is near 4.8%.
Beta apoptosis: inhibitors of cytokine-induced beta cell apoptosis, primary screen, luminescence. INS-1E cytokine-induced death, ATP luminescence, 48 h; percent of positive-control rescue, neutral wells zero. protection from apoptosis, % (test concentration not listed). actives 0.8% (n = 300,000);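 active = Every replicate reaches about 75%, or at least half do and their mean reaches it too, limit read from the data; inconclusive = At least half of replicates reach the limit but their mean does not; inactive = Under half of replicates reach the limit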;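 note: 0% = cytokine-treated negative control wells and 100% = positive control rescue; higher means more ATP so stronger rescue from cytokine killing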
Calb FLC: C. albicans growth inhibition with fluconazole, primary screen, CaCi-2 strain, Alamar Blue fluorescence; C. albicans CaCi-2 (fluconazole-resistant clinical isolate) + fluconazole, 48 h; growth inhibition, % (test concentration not listed); actives 0.57% (n = 300,000); AID 1979, 2009;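 active = growth inhibition above about 58% in most replicates, limit read from the data, passing the limit was not always enough; inconclusive = exactly half the replicates above a set limit; inactive = most replicates below a set limit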;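 note: all wells also contain fluconazole at 8 µg/ml as a sub-toxic cotreatment; 0% = median of DMSO wells and 100% = median of geldanamycin control wells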
Mdm2-MdmX inh: inhibitors of human Mdm2-MdmX association, primary screen, cell-based, luminescence, split luciferase, SaOS-2, uHTS; AID 485346, 2010; SaOS-2 split-luciferase Mdm2/MdmX complementation; actives 3% (n = 330,000); inhibition, % at 8 µM;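 active = inhibition of at least 50% at 8 µM in the primary screen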
Target sequence (O15151 whole entry, looked up): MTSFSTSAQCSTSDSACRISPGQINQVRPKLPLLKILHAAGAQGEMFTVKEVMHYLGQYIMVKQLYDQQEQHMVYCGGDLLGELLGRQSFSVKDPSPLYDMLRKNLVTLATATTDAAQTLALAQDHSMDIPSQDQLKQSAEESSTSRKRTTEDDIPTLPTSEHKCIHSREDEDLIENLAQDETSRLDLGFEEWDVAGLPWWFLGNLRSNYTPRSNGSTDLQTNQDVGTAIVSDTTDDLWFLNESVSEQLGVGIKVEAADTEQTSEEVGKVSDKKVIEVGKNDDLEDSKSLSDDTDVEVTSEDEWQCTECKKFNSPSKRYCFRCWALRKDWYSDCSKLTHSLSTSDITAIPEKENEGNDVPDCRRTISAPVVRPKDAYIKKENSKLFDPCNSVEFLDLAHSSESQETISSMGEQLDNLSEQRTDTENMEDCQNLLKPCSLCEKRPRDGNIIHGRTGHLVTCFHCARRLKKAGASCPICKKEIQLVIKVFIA
Target sequence (Q00987 whole entry, looked up): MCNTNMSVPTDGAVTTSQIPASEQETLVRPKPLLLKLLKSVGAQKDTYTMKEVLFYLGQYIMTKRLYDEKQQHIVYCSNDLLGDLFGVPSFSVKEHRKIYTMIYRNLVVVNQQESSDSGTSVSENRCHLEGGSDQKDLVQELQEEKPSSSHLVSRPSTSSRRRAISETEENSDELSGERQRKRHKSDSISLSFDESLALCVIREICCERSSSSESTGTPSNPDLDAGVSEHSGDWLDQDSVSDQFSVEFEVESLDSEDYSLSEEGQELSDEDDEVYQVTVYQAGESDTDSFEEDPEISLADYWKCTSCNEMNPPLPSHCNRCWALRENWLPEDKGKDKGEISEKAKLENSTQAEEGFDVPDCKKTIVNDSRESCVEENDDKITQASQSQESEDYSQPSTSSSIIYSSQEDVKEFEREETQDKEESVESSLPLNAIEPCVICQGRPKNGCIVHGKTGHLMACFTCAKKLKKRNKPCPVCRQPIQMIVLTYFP
MPTP inh: mitochondrial permeability transition pore inhibitors, primary screen, biochemical, isolated mouse mitochondria, absorbance; actives 1.4% (n = 360,000); Ca2+ swelling absorbance, 30 min; inhibition, % at 10 µM;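 active = inhibition of 50% or more, scaled per plate between neutral and stimulator controls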;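 note: 0% = DMSO wells given calcium and 100% = 1 mM EGTA wells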
CSC inhib: cancer stem cell viability inhibitors, primary screen, luminescence. cancer stem cell-like cells viability. inhibition, % at 7.5 µM. actives 1.1% (n = 300,000). AID 2717, 2010; in the data active = inhibition above about 75%; inconclusive = no clear call, values can overlap the other calls; tested in HMLE shEcad cells
Mdm2-MdmX conf: Mdm2-MdmX complex disruptors, retested hits, confirmation, luminescence, single concentration; shares compounds with Mdm2-MdmX inh; actives 55% (n = 10,000); inhibition, % at 8 µM; AID 489028, 2010; Mdm2-MdmX binding, luminescent assay; in the data active = inhibition above about 40%
Full FLuc ctr: full-length luciferase signal inhibition, confirmation, counter-screen for Mdm2/MdmX interaction inhibitor project, cell-based, single concentration, SaOS-2 | shares compounds with Mdm2-MdmX inh | SaOS-2 full-length luciferase counterscreen, luminescence | inhibition, % at 8 µM | actives 77% (n = 6,200);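 active = mean inhibition at 8 µM reaching about 37%, which flags the compound as non-specific, limit read from the data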;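 note: p53-null SaOS-2 cells with luciferase driven by a doxycycline-inducible promoter; compound on cells about two nights before reading with doxycycline added after day one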
* marks the source's active call; other numbers are inactive results; ? = inconclusive; . = no result shown.

SMILES | Beta apoptosis | Calb FLC | Mdm2-MdmX inh | MPTP inh | CSC inhib | Mdm2-MdmX conf | Full FLuc ctr
CC(=O)c1c(C)nn(CC(=O)NC2CCCN(Cc3ccc(CC(C)C)cc3)C2)c1C (configuration not stated) | 5.1 | 16.6 | 19.1 | -0.1 | -0.1 | . | .
O=C(N[C@@H]1CC[C@@H](CCNS(=O)(=O)c2ccc(Cl)cc2)O[C@@H]1CO)c1cccnc1 | . | . | . | 0.6 | . | . | .
COc1cc2c(cc1OC)-c1cc(Nc3ccc4c(c3)OCCO4)nc(=O)n1CC2 | 20.9 | -3.4 | 67.7* | 0.7 | 17.9 | 44.8* | 52.1*
Cc1ccc(C(=O)NC(C)C2CC3CCC2C3)cc1 (configuration not stated) | 1.5 | 0.6 | -14.1 | 1.8 | -8.1 | . | .
CCOC(=O)CSc1nc2c(c(=O)[nH]1)C(C)(CC)Cc1ccccc1-2 (configuration not stated) | ? | 12.5 | 56.7* | 1.7 | 71.1 | 53.0* | 53.6*
COc1ccc(-n2c(SCCC#N)nnc2-c2cc(Cl)ccc2OC)cc1Cl | 0.3 | 19.8 | 53.9* | 0.9 | 66.8 | 64.5* | 50.9*
CN(CC(=O)NCc1ccc(F)cc1)Cc1ccc(Br)cc1 | -6.4 | 17.3 | -12.3 | 1.8 | 0.7 | . | .
Nc1nc2ccccc2cc1C(=O)NCc1cccs1 | . | . | . | 2.2 | . | . | .
COc1ccccc1/C=C1\SC(=S)N(CCC(=O)Nc2ccc(C(=O)O)c(O)c2)C1=O | -0.8 | -2.2 | -21.7 | 1.8 | 3.5 | . | .
CC1=C(C(=O)N(C)C)CC(CC(=O)NCC2CCCCC2)C(=O)N1Cc1ccccc1 (configuration not stated) | . | . | . | -0.1 | . | . | .
Cc1c(C(=O)NCCCN2CCCCC2)oc2ccc3c(c12)C(O)CC1(CCCCC1)O3 (configuration not stated) | 1.6 | 46.7 | 76.3* | 1.4 | 27.2 | 30.2 | 55.2*
O=C(O)COc1c(-c2ccco2)oc2ccccc2c1=O | -0.1 | -4.2 | -13.5 | -0.6 | -4.1 | . | .
Cc1ccccc1CN1CCC(N2CCC(C(=O)NCC3CCCO3)CC2)CC1 (configuration not stated) | 0.7 | 10.8 | 29.9 | 1.9 | -7.2 | . | .
CC(C)Oc1cc(F)ccc1-c1cc(C(=O)Nc2cccc(C(F)(F)F)c2)[nH]n1 | . | . | . | 28.8 | . | . | .
COc1ccc(Cn2c(CCC(=O)Nc3ccccc3)nc3cccnc32)cc1 | -1.9 | 8.5 | 76.7* | 1.2 | 13.7 | 13.3 | .
COCCCN1C(=O)C(CC(=O)NCc2cccs2)CC(C(=O)N2CCCCCC2)=C1C (configuration not stated) | . | . | . | 0.7 | . | . | .
CCOc1nc(N=C(N)N)nc2c(C)cccc12 | 48.2 | 46.1 | 56.2* | 3.1 | -15.8 | 29.6 | .
CC(C)Oc1ccccc1C1CC(=O)Nc2cc3c(cc21)OCO3 (configuration not stated) | 33.7 | -2.2 | 70.2* | 15.2 | 53.5 | 60.9* | 83.7*
CCNC(=S)N(CCc1ccccc1C)Cc1cc2cc(OC)c(OC)cc2[nH]c1=O | -5.7 | -3.1 | 14.4 | -1.0 | 14.5 | . | .
Cc1cc(C)n2nc(SCC(=O)N3CC(C)CC(C)C3)nc2n1 (configuration not stated) | -4.0 | . | -23.1 | -0.1 | 2.9 | . | .
CC(=O)c1cccc(NC(=O)C2Cc3c(-c4ccc(Cl)cc4)ccnc3O2)c1 (configuration not stated) | . | . | . | 0.9 | . | . | .
COc1ccc2c(c1OC)C(=O)N1c3ccccc3C(=O)N(c3ccc(F)cc3)C21 (configuration not stated) | 4.0 | 2.1 | 56.6* | 1.2 | 11.1 | 44.2* | 88.5*
Cc1ccccc1OCC(O)Cn1c(=N)n(Cc2ccccc2)c2ccccc21 (configuration not stated) | 63.7 | 15.6 | 97.4* | 13.9 | ? | 95.7* | 28.9
O=c1[nH]c2cc3c(cc2cc1C(c1nnnn1Cc1ccccc1)N1CCCc2ccccc21)OCO3 (configuration not stated) | . | 5.9 | 100.3* | . | -4.6 | 10.3 | .
COc1ccc2c(c1)-c1c(sn(-c3ccc(OC)c(OC)c3)c1=S)C(C)(C)N2 | . | 34.4 | 54.5* | -5.0 | 74.1 | 18.6 | .
SMILES | Beta apoptosis | Calb FLC | Mdm2-MdmX inh | MPTP inh | CSC inhib | Mdm2-MdmX conf | Full FLuc ctr
Cc1[nH]c2ccccc2c(=O)c1C(=O)/C=C/c1ccccc1 | 25.0 | 6.3 | 100.3* | 1.8 | 61.3 | 99.6* | 51.8*
OCc1ccccc1-c1ccc2nccn2c1 | . | . | . | -0.1 | . | . | .
Cc1nnnn1/C(=C\c1ccccc1)C(=O)OCC(=O)NC1CCCCC1 | -30.3 | -3.4 | 62.4* | -0.3 | 24.8 | 45.0* | 45.2*
COc1cc(F)ccc1-c1csc(C(NC(C)=O)c2ccc(F)c(F)c2)n1 (configuration not stated) | . | . | . | -1.4 | . | . | .
O=C(NNC(=S)Nc1ccc(Cl)c(Cl)c1)c1ccccn1 | 78.3* | 101.6* | 78.6* | -0.1 | 109.2* | 84.0* | 47.7*
CCOC(=O)c1ccc(Nc2nc(N)c3cc(OC)c(OC)cc3n2)cc1 | 16.1 | 6.7 | 84.6* | -0.4 | 14.9 | 83.5* | 48.9*
CCC1C(=O)N=C(SCC(=O)Nc2nc3ccccc3s2)NC1=O (configuration not stated) | -2.2 | 6.4 | 71.8* | -1.9 | -20.7 | 17.5 | .
O=C1C(Cl)=C(NCCCO)C(=O)c2ccccc21 | 16.3 | ? | 47.8 | 1.3 | 24.5 | . | .
CCc1nc(Nc2ccncc2)c2oc3ccccc3c2n1 | 6.0 | 84.5* | 63.2* | 0.1 | 7.8 | 78.6* | 31.6
COc1ccc(Cn2c(SCc3ccc(C)cc3)nc3cc(OC)c(OC)cc3c2=N)cc1Cl | 110.0* | 22.5 | 94.1* | 7.7 | 102.9* | 100.2* | 51.1*
O=C(NC(c1ccc(Cl)cc1)c1cnccn1)C1CCN(CCCc2ccccc2)CC1 (configuration not stated) | . | . | . | -0.6 | . | . | .
O=C(CSCc1ccccc1Br)N/N=C/c1ccc2c(c1)OCO2 | 1.8 | -2.6 | 27.5 | 4.9 | 17.7 | . | .
COc1ccc(C2CC(=O)N(C)c3ccccc3S2)cc1 (configuration not stated) | -10.1 | ? | 67.8* | 1.6 | -3.3 | 46.8* | 96.9*
Cc1ccc(-c2cc(C(F)F)nc3sc4c(=O)[nH]cnc4c23)cc1 | 14.4 | . | 70.9* | 0.2 | -6.2 | -1.8 | .
COC(=O)c1c(NC(=O)Cc2cccs2)sc(C(=O)NC2CCCCC2)c1C | -1.5 | -0.1 | 54.7* | 0.4 | -3.6 | 0.9 | .
COC(=O)C[C@@H]1CC[C@@H](NS(=O)(=O)c2cccc(OC)c2)[C@@H](CO)O1 | . | . | . | -0.5 | . | . | .
Cn1nc(-c2ccc(Cl)cc2)c2cc(C(=O)N3CCN(c4ccccn4)CC3)sc21 | 43.8 | 1.2 | 55.0* | 9.9 | 66.5 | 15.8 | .
Cc1nc2c3cc(F)ccc3n(Cc3ccccc3F)c2s1 | -2.5 | 35.8 | 59.4* | 2.5 | 55.0 | 45.4* | 78.5*
